Only some compounds are listed: those with a hit (about 3% of all), similar ones and a draw of the others.
PLK1 PBD inh: blocks phosphopeptide binding to human PLK1 polo-box domain; P53350; Plk1 PBD binding of FITC phosphopeptide, fluorescence polarization; Potency, µM, most hits filed as inhibitors; 360,000 tested, 2.8% active; also: series mostly up to about 57 µM; nearly all actives have a fitted effect of over 65% in size
Target sequence (P53350 whole entry, looked up, the tested form may be a part): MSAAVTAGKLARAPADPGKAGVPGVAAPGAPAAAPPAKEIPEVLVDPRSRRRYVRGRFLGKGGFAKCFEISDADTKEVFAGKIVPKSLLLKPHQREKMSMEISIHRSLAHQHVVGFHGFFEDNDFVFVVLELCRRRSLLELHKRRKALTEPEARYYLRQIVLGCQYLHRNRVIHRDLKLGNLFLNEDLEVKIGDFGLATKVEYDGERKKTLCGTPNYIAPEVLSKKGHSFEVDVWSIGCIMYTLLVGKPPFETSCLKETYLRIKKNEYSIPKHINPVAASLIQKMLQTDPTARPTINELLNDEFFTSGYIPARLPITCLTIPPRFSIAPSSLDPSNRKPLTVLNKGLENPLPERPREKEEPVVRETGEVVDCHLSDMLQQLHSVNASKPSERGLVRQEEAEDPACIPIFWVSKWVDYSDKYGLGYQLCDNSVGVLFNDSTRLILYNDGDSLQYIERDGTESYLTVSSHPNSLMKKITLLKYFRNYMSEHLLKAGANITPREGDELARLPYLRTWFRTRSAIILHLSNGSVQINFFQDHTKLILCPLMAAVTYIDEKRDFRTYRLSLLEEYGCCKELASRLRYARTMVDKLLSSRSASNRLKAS
TSG101-PTAP inh: blocks PTAP/TSG101 interaction to inhibit HIV-1 budding | Q99816 | Fluorescence polarization, FITC-PTAP peptide / Tsg101 binding | Potency, µM (doses to about 115 µM), actives largely listed as inhibitors | 340,000 tested, under 10 active; active = well fitted inhibition curve with a large enough effect in the main read-out, with a control signal flat, not every such curve was filed as active; inconclusive = small, poorly fitted or top-dose-only effect, or effect the other way, or a change in a side signal; inactive = no such curve, though single readings can be large or run the other way
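FP read-out: FITC-PTAP peptide, 50 nM final, binding Tsg101 binding domain, 10 uM final; 20 min, r.t.; 10 mM HEPES pH 7.5, 0.15 M NaCl, 0.01% Tween 20, 3 mM EDTA, 0.1 mM TCEP.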
VDR inh: blocks the human vitamin D receptor; P11473; Potency, µM, actives largely listed as inhibitors; 400,000 tested, 0.93% active; VDR-SRC2-3 peptide fluorescence polarization, 2 h; AID 504847
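Reagent solutions, kept cold and dark, are dispensed first; compounds are then pinned in at 23 nl, plates briefly spun, and incubated 2 h at ambient temperature. Inhibition of VDR–SRC2-3 peptide binding is read by fluorescence polarization.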
GCN5L2 inh: blocks human GCN5L2 histone acetyltransferase; 390,000 tested, 0.21% active; Q92830; Potency, µM (series often up to 58.9 µM), actives largely listed as inhibitors; AID 504327; GCN5L2 HAT assay, ThioGlo1 CoA-SH fluorescence
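Enzyme at 20nM final was mixed with library compounds for 15 min at room temperature. Peptide H3(1-25) at 75uM, acetyl-CoA at 70uM and ThioGlo1 at 50uM were then added. Plates were read immediately and after 20 min (Ex340nm/Em540nm).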
USP1 inh: blocks the human USP1/UAF1 deubiquitinase complex. recombinant USP1/UAF1, Ub-Rhodamine cleavage fluorescence. AID 743255. O94782. Potency, µM (doses to about 57.1 µM), hits mostly inhibitors. 390,000 tested, 0.23% active; also: nearly all actives have a fitted effect of over 60% in size
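High-throughput fluorogenic screen: 1nM USP1/UAF1 complex, Ub-Rho substrate 150nM final, 50mM HEPES pH 7.8 with 0.5mM EDTA, 0.1 mg/ml BSA, 1mM TCEP and 0.01% Tween-20.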
A number is an active result; . = inactive; ? = inconclusive; / = no result given. Unless noted, calls follow the shape of the dose curve; as a rule, active = well fitted curve in the direction sought with a large enough effect; inconclusive = small, poorly fitted or top-dose-only effect, or another doubt; inactive = no such curve, though single readings can be large; an effect the other way counts as inactive or inconclusive.

SMILES | PLK1 PBD inh | TSG101-PTAP inh | VDR inh | GCN5L2 inh | USP1 inh
CCOC(=O)C1=C(C)OC(N)=C(C#N)C1c1c(C)nn(-c2ccccc2)c1Cl (stereo unspecified) | . | . | 71µM | ? | ?
C/C(N)=C(/C#N)C(=O)COC(=O)c1ccccc1Oc1ccccc1 | 27µM | . | ? | . | .
O=C(Nc1ccc(Cl)cc1)Nc1ccc(Br)cn1 | 29.9µM | . | . | . | .
O=C(O)/C=C/C(=O)Nc1ccc(C2(c3ccc(NC(=O)/C=C/C(=O)O)cc3)c3ccccc3-c3ccccc32)cc1 | 30µM | . | 25µM | . | .
N#Cc1nc(-c2ccc(Cl)cc2)oc1NCc1ccco1 | 26.7µM | . | . | . | .
O=C1ON=C(c2ccccc2)/C1=C/c1cccnc1 | . | . | . | . | .
CN(C)c1ccc(NC(=S)c2ccccn2)cc1 | 13µM | . | . | . | .
Cc1ccc(-c2csc3ncnc(Nc4ccc(N5CCOCC5)cc4)c23)cc1 | 26.7µM | . | . | . | .
Cc1ccc(N2C(N)=C(C#N)C(c3cccs3)C3=C2CC(C)(C)CC3=O)cc1 (stereo unspecified) | . | . | . | . | .
CC(=O)N1CCC2(CC1)CN(c1ccccn1)C2 | / | / | . | . | /
CO/N=C(/C(=O)N[C@@H]1C(=O)N2C(C(=O)O)=C(CSc3cnns3)CS[C@H]12)c1csc(N)n1 | / | / | 35µM | . | /
COCCNC(=S)N1CCN(c2nc(-c3ccc(Cl)cc3)cs2)CC1 | 24µM | . | . | . | ?
C[C@H](CO)N1C[C@H](C)[C@H](CN(C)S(=O)(=O)c2cccc(C#N)c2)OCc2cnnn2CCCC1=O | 30µM | / | / | / | .
O=C(O)COc1ccccc1C1Nc2ccccc2-c2nnc(SCc3ccc(Cl)cc3)nc2O1 (stereo unspecified) | / | / | . | . | .
O=C(/C(=N/N=C/c1ccc(O)c(O)c1O)c1ccccc1)c1ccccc1 | 7.52µM | . | . | . | ?
NN/C(=C\[N+](=O)[O-])Nc1ccc(Cl)cc1 | 12µM | . | . | . | .
Oc1c(C(c2ccc(Cl)cc2)N2CCCC2)cc(Cl)c2cccnc12 (stereo unspecified) | ? | . | . | . | .
COc1ccc(-c2nnc(SCC(=O)NC3CC3)o2)cc1 | . | . | . | . | .
COc1ccc(C2C(C#N)=C(N)SC(N)=C2C#N)cc1OC | . | . | . | . | .
COc1ccc(Br)cc1CNC(=O)CCCn1c(=O)c2cccn2c2ccccc21 | / | / | . | . | .
COc1cc(C(=O)NCCNC(=O)c2ccco2)cc(OC)c1OC | 27µM | . | ? | / | .
COc1cc2c(cc1NC(=O)c1cncc(Br)c1)oc1ccccc12 | 27µM | . | . | . | .
COc1ccc(-n2cc(C(=O)NCc3ccccc3Cl)c3ccccc3c2=O)cc1 | / | / | . | . | .
COc1ccccc1NS(=O)(=O)c1cc(NC(=O)Nc2ccccc2)ccc1N1CCCCC1 | ? | . | . | . | .
Cc1nn2c(-c3cccc(NC(=O)CSc4nc5ccccc5o4)c3)nnc2c2ccccc12 | 24µM | . | . | . | .
SMILES | PLK1 PBD inh | TSG101-PTAP inh | VDR inh | GCN5L2 inh | USP1 inh
O=C1NC(=S)N/C1=C/c1cccc([N+](=O)[O-])c1 | . | . | . | . | ?
CCN1CCN(C(=S)c2ccc(OCC(=O)NCc3ccccc3)cc2)CC1 | 11µM | . | ? | . | .
O=c1c2ccccc2[nH]c2ccc(O)cc12 | 30µM | . | . | . | .
Cc1ccc(/C=C2\C(=O)ON=C2c2ccccc2)o1 | ? | . | ? | . | .
O=C(Cn1nc(Cl)nc1Cl)c1ccccc1 | 17µM | . | . | . | .
O=C(Nc1ccc(Nc2ccccc2)cc1)c1ccc(Cl)cc1 | . | . | . | / | .
CCCCCN1C(C(=O)c2ccccc2)=C(NC(=O)c2ccc(OC)c(OC)c2)c2ccccc2S1(=O)=O | / | / | ? | . | .
CCCCOC(=O)C(C)Sc1n[nH]c(=O)[nH]c1=O (stereo unspecified) | 27µM | . | . | . | .
COC(=O)/C(C)=C/CC12OC(C)(C)C3CC(C=C4C(=O)c5cc6c(c(CCC(C)(C)Cl)c5OC431)OC1(C)CCC(=C(C)C)C6C1)C2=O (stereo unspecified) | / | / | . | . | /
COc1ccc(CNC(=O)CCNS(=O)(=O)c2ccc(Br)s2)cc1 | 30µM | . | . | . | .
Cc1ccc(-c2onc(C)c2C)cc1S(=O)(=O)NCc1ccc(N(C)C)cc1 | / | / | . | . | .
O=C1/C(=C/c2cccnc2)CC/C1=C\c1cccnc1 | . | . | . | . | .
CN1CCN(S(=O)(=O)c2cccc(C(=O)N(Cc3ccccc3)c3ccccc3)c2)CC1 | . | . | . | / | .
C#C[C@]1(O)CC[C@@H]2[C@H]3CCC4=CC(=O)CC[C@H]4[C@H]3C(=C)C[C@@]21CC | / | / | . | . | /
O=C1C=CC(=Nc2ccc3c(c2)Cc2cc(F)ccc2-3)O1 | ? | . | 56µM | / | .
COc1ccc(C(=O)n2nnc3ccccc32)cc1Br | 1.5µM | . | . | . | .
CCOC(=O)c1c(NC(=O)c2cc(-c3ccc(Cl)cc3)on2)sc(C)c1C | / | / | . | . | .
Cc1cc(NC(=O)/C=C/c2ccco2)ccc1NC(=O)c1ccccc1 | . | . | . | 3.16µM | .
NC(=O)[C@H]1O[C@@H](O)[C@H](O)[C@@H](O)[C@@H]1O | / | / | . | . | /
Cc1ccc(S(=O)(=O)N(CC(=O)Nc2ccccc2C(=O)O)c2ccc(Cl)cc2)cc1 | 38µM | . | . | . | .
COc1cccc(CNC(=O)CCc2cn(Cc3ccccc3Cl)c3ccccc23)c1 | / | / | . | . | .
O=c1c2c(-c3ccc([N+](=O)[O-])cc3)csc2nc2n1CCC2 | 27µM | . | . | . | .
Cc1[nH]nc2c1C(c1ccc(-c3ccccc3C#N)o1)C(C#N)=C(N)O2 (stereo unspecified) | 30µM | . | . | . | .
Cc1cccc(N2CCN(CCCNc3ncnc4onc(-c5ccc(F)cc5)c34)CC2C)c1 (stereo unspecified) | / | / | . | . | .
Cc1cccc(NC(=O)CSc2nnc([C@H](C)NC(=O)OC(C)(C)C)o2)c1C | 27µM | . | ? | . | .

High-throughput results as filed in PubChem BioAssay.
